Most compounds without a hit are left out; they make up all but 3% or so of the library.
CRE Fsk mod: alters forskolin-stimulated CRE reporter signaling in CHO cells; CHO CRE-bla reporter (cAMP response element driving beta-lactamase), forskolin EC10, beta-lactamase ratio; AID 662; actives 2.5% (n = 71,000); Potency, µM (top dose mostly 38.2 µM), hits mostly activators; active = well fitted activation curve with a large enough effect in the signal ratio, with a control signal flat, not every such curve was filed as active; inconclusive = small, poorly fitted or top-dose-only effect, or effect the other way, or a change in a side signal; the % refers to the signal ratio
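Beta-lactamase reporter under a cAMP responsive element in CHO cells; compounds tested in titration series against EC10 NKH 477, 3 h at 37 °C. Read-out: CCF4 FRET ratio 460nm/530nm (excitation 405nm) giving %Activity, fitted to AC50.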
p53ts 32C kill: p53ts cell cytotoxicity, permissive temperature | H1299-p53A138V at 32C, ATP luminescence viability, 24 h | Potency, µM (top dose mostly 46.1 µM), actives largely listed as cytotoxic | actives 0.93% (n = 130,000); note: nearly all actives have a fitted effect of over 55% in size
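ATP-content luminescence (ATPlite) read-out after 24 h compound exposure at 32C in H1299-p53A138V cells (600/well). Tested up to 46 uM. Normalized to DMSO (0%) and 100 uM tamoxifen (100% killing); Hill-fit AC50.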
p53ts 39C kill: cytotoxicity in p53ts cells at nonpermissive temperature | H1299-p53A138V viability at 39C, ATP luminescence, 24 h | AID 902 | actives 1.5% (n = 130,000) | Potency, µM (highest dose often 46.1 µM), usual class: cytotoxic; note: nearly all actives have a fitted effect of over 55% in size
Imprint erasure: inducers of genomic imprint erasure in mouse ES cells; mouse ES Peg3-LacZ reporter, beta-gal luminescence, 40 h; Potency, µM (series often up to 60.7 µM), hits mostly activators; actives 0.02% (n = 110,000)
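Gelatin-coated wells received 300 freshly trypsinized female ES cells with a Peg3LacZ-Neo reporter on the maternal allele, then incubated 40 hours at 37C. BetaGlo was added for 5 minutes at room temperature before a single luminescence read.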
IkB sig inh: suppresses IkB signaling in ABC-DLBCL reporter cells. ABC-DLBCL IkBa-CBG/CBR dual luciferase ratio, 4 h; response scale: scaled: untreated 0%, proteasome inhibitor 100%. actives 0.04% (n = 110,000). Potency, µM (top dose mostly 57.1 µM); active = well fitted curve in the direction sought with a large enough effect in the signal ratio, not every such curve was filed as active; inconclusive = small, poorly fitted or top-dose-only effect, or a change in a side signal; the % refers to the signal ratio;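 note: the direction sought is a rising ratio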
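In this assay, an IκBα–CBG68 fusion accumulates when IKK-driven degradation is blocked; native CBR normalizes for cell number. OCI-Ly3 cells were treated 4 h with compound and doxycycline, then green and red light read after Chroma-Glo addition.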
Of the large screens only hits and unclear results are named; the others gave an inactive call. Unless noted, calls come from the whole dose curve; as a rule, active = well fitted curve in the direction sought with a large enough effect; inconclusive = small, poorly fitted or top-dose-only effect, or another doubt; inactive = no such curve, though single readings can be large; an effect the other way counts as inactive or inconclusive.

CCCc1cc2c(c(=O)o1)C(O)C1OC1C2=O (centres undefined)	none (no result: CRE Fsk mod, Imprint erasure, IkB sig inh)
Cc1ccc(Cl)cc1N1CCN(CCCNC(=O)c2nnc(Cc3cccc(Cl)c3)o2)CC1	p53ts 39C kill 13µM, IkB sig inh inconclusive (no result: CRE Fsk mod)
CCOC(=O)C1(N(CC)CC)Sc2cc(C)ccc2NC1=O (centres undefined)	p53ts 39C kill 16µM
CC1CCc2nc(NC(=O)Cc3ccc(Cl)cc3)sc2C1 (centres undefined)	IkB sig inh inconclusive (no result: CRE Fsk mod)
COc1ccc(-c2csc3c2[N+]2=CCC=C2C3=O)cc1	CRE Fsk mod 3.16µM, IkB sig inh inconclusive
Cc1cccc(NC(=O)Cn2nc(C)c3nn(-c4ccc(Cl)cc4)c(C)c3c2=O)c1C	none (no result: CRE Fsk mod)
Cc1nc(SCC(=O)Nc2cc(C)on2)c2c(=O)n(C)c(=O)n(C)c2n1	CRE Fsk mod 2µM
COc1ccc(CCNC(=O)Cc2ccc(NC(=O)N3CCSc4ncccc43)cc2)cc1OC	IkB sig inh inconclusive (no result: CRE Fsk mod)
CSc1c(C#N)c(N)c(C#N)c2c1COC(C)(C)C2	CRE Fsk mod 4µM
COc1ccc2c(c1)c1ncn(Cc3ccco3)c(=O)c1n2C	CRE Fsk mod 1µM
CC(=O)c1cccc(NC(=O)CC(c2ccc(C)cc2)N2Cc3ccccc3C2=O)c1 (centres undefined)	IkB sig inh inconclusive (no result: CRE Fsk mod)
CCN(CC)S(=O)(=O)c1ccc2nc(NC(=O)c3cncc(Br)c3)sc2c1	IkB sig inh inconclusive (no result: CRE Fsk mod)
CC(C(=O)NCc1ccccc1F)n1ccc2cc(S(=O)(=O)N3CCCC3)ccc21 (centres undefined)	Imprint erasure inconclusive, IkB sig inh inconclusive (no result: CRE Fsk mod)
CC(=O)[C@]1(O)CC[C@@H]2[C@H]3C[C@@H](C)C4=CC(=O)CC[C@@]4(C)[C@H]3[C@@H](O)C[C@]21C	IkB sig inh inconclusive (no result: Imprint erasure)
CCOC(=O)c1sc(NC(=O)c2ccc(C)o2)nc1C	p53ts 32C kill 7.9µM, p53ts 39C kill 7.9µM, IkB sig inh inconclusive
Cc1csc(NC(=O)CSc2nc(C(C)C)nc3c2c(=O)n(C)c(=O)n3C)n1	CRE Fsk mod 2.5µM, IkB sig inh inconclusive
CCC(C(=O)Nc1cc(F)ccc1F)n1nc(-c2cc(C)ccc2C)ccc1=O (centres undefined)	IkB sig inh inconclusive (no result: CRE Fsk mod)
Nc1ccc2c(c1)C(=O)c1ccccc1C2=O	CRE Fsk mod 7.94µM, p53ts 39C kill inconclusive
COc1cc2c(cc1OC)/C(=C/C(=O)N1CCOCC1)NC(C)(C)C2	CRE Fsk mod 5µM
COc1ccc(-n2ncc3c(NC(C)C)ncnc32)cc1	p53ts 32C kill 12.6µM, p53ts 39C kill 12.6µM (no result: CRE Fsk mod, Imprint erasure, IkB sig inh)
CCc1nc(N2CCOCC2)c(C#N)c2c1COC(C)(C)C2	CRE Fsk mod inconclusive
Cc1c(C(=O)N(Cc2cccc(F)c2)C2CCS(=O)(=O)C2)oc2cc(Br)ccc12 (centres undefined)	IkB sig inh inconclusive (no result: CRE Fsk mod)
COc1ccc2nc(NC(=O)c3nc(S(=O)(=O)Cc4ccc(C)cc4)ncc3Cl)sc2c1	p53ts 32C kill inconclusive, p53ts 39C kill 6.3µM, IkB sig inh inconclusive (no result: CRE Fsk mod)
COc1ccc(C(=O)NCC(c2ccc(N(C)C)cc2)N2CCc3ccccc32)cc1 (centres undefined)	p53ts 39C kill 10µM (no result: CRE Fsk mod)
CCOC(=O)c1ccc(CN(Cc2ccccc2C)S(=O)(=O)c2ccc(F)c(C)c2)cc1	none (no result: CRE Fsk mod)
CCc1nnc(SCc2ccc(F)cc2Cl)c2cc3sc(C)cc3n12	none (no result: CRE Fsk mod)
Cc1ccc(NC(=O)Cn2c(=O)n(-c3ccccc3)c(=O)c3ccc(C(=O)NCc4ccc5c(c4)OCO5)cc32)c(C)c1	p53ts 32C kill inconclusive, p53ts 39C kill 7.94µM (no result: CRE Fsk mod)
NC(=O)c1cc2ccc(O)cc2oc1=Nc1ccccc1	CRE Fsk mod inconclusive, p53ts 32C kill inconclusive, p53ts 39C kill inconclusive, IkB sig inh inconclusive
C=CCn1cnc2c(c1=O)c1nc3ccccc3nc1n2/N=C/c1cccc(OC)c1OC	CRE Fsk mod inconclusive
Cc1ccc(Nc2nc(N)nc(CSc3nncn3C)n2)cc1	p53ts 32C kill inconclusive, p53ts 39C kill 12.6µM (no result: CRE Fsk mod, Imprint erasure, IkB sig inh)
CC(=O)c1ccc(NC(=O)CSC2=Nc3ccccc3N=C(c3ccc(F)cc3)C2)cc1	IkB sig inh inconclusive (no result: CRE Fsk mod)
Cc1cc(-c2ccccc2)c(C#N)c(N)n1	CRE Fsk mod 12.6µM
COC(=O)Cn1c(C(=O)N2CCCC2)cc2c1C[C@H]1CN(C(=O)c3ccccc3)[C@@](Cc3ccccc3)(C(=O)OC)[C@@H]21	none (no result: IkB sig inh)
c1ccc(-n2ncc3c(NC4CCCC4)ncnc32)cc1	p53ts 32C kill 12.6µM, p53ts 39C kill 10µM (no result: CRE Fsk mod)
Cc1ccc(NC(=O)c2ccc(N(Cc3ccccc3)S(C)(=O)=O)cc2)cc1	none (no result: CRE Fsk mod)
COCCn1c(SCc2ccc(C(=O)OC)o2)nc2cc(Cl)ccc2c1=O	CRE Fsk mod 5µM, IkB sig inh inconclusive
Cc1ccc(C[C@H](Cc2nc3ccccc3[nH]2)c2nc3ccccc3[nH]2)cc1	CRE Fsk mod inconclusive (no result: p53ts 32C kill, p53ts 39C kill, Imprint erasure)
Cc1[nH]c2ccccc2c1C(c1ccccc1)c1ccc(Cl)s1 (centres undefined)	p53ts 32C kill inconclusive, p53ts 39C kill 13µM, IkB sig inh inconclusive (no result: CRE Fsk mod)
CCc1nc(SCC(=O)N2CCN(c3ccccc3)CC2)c2c(=O)n(C)c(=O)n(C)c2n1	none
COc1ccc(Oc2ncc3nc(-c4cccs4)c(=O)n(Cc4cccs4)c3n2)cc1	CRE Fsk mod 3.16µM (no result: Imprint erasure)
COc1cc(C(=O)Nc2cccc(-c3nc4cc(C)ccc4o3)c2)cc(OC)c1OC	none (no result: CRE Fsk mod, Imprint erasure, IkB sig inh)
COC(=O)c1scc(-c2ccc(C)cc2)c1S(=O)(=O)N1CCN(c2ccc(OC)cc2)CC1	none (no result: CRE Fsk mod)
CCN1CCN(C(c2ccc(OC)cc2)c2c(O)cc(C)n(Cc3ccco3)c2=O)CC1 (centres undefined)	IkB sig inh inconclusive (no result: CRE Fsk mod)
O=C(c1ccco1)N1CCN(c2ncnc3c2[nH]c2ccc(Br)cc23)CC1	CRE Fsk mod 0.251µM, p53ts 32C kill inconclusive, IkB sig inh inconclusive
Cc1cccc(C(=O)Nc2ccc3nc(SCC(=O)N4CCCC4)sc3c2)c1	p53ts 32C kill inconclusive, IkB sig inh inconclusive (no result: CRE Fsk mod)
COC(=O)c1c(SCC(=O)Nc2cc(OC)cc(OC)c2)[nH]c2ccc(C)cc2c1=O	p53ts 39C kill 5.01µM, IkB sig inh inconclusive (no result: CRE Fsk mod)
COc1ccc(OC)c(NC(=O)CSc2nnc(-c3ccco3)n2-c2ccccc2)c1	CRE Fsk mod 2.51µM
CCOC(=O)c1cc(-c2ccccc2)n(CC(=O)Nc2cc(Cl)c(OC)cc2OC)c1C	p53ts 39C kill 20µM (no result: CRE Fsk mod)
COc1ccc(S(=O)(=O)n2nc(-c3cc(OC)c(OC)c(OC)c3)cc2N)cc1OC	CRE Fsk mod 5.01µM
Cc1c(C(=O)Nc2ccc(C(=O)O)cc2)nnn1-c1ccccc1	p53ts 32C kill 10µM, p53ts 39C kill inconclusive, IkB sig inh inconclusive (no result: CRE Fsk mod)
COc1ccc(C(=O)Nc2ccc3c(c2)N(C2CCCC2)C(=O)c2ccccc2S3)cc1OC	p53ts 32C kill inconclusive, IkB sig inh inconclusive (no result: CRE Fsk mod)
C=CC(=O)OCCOCCOC(=O)C=C	CRE Fsk mod inconclusive, p53ts 39C kill 32µM, IkB sig inh inconclusive
CCOC(=O)c1ccc(NC(=O)c2nsc3ccccc23)cc1	p53ts 32C kill inconclusive, p53ts 39C kill 13µM, IkB sig inh inconclusive (no result: CRE Fsk mod)
CC(C)c1nc(SCc2ccccn2)c2c(=O)n(C)c(=O)n(C)c2n1	CRE Fsk mod 5µM
CC(C)CC(=O)Nc1cccc(-c2cn3cccnc3n2)c1	p53ts 32C kill inconclusive, p53ts 39C kill inconclusive (no result: CRE Fsk mod)

Screens as filed in PubChem.
